Bioassay records deposited in PubChem by several laboratories.
Compounds with a hit are over-represented: about 28% of the library has one in this group of screens.
CYP2C9 inhib: human CYP2C9 inhibition; 20% of 96,000 active; P11712; inhibition, % at 5 µM; CYP2C9 Supersomes, luciferin-H conversion, luminescence;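 active = blocking of liver enzyme CYP2C9 beyond about 50% at 5 µM, limit read from the data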
CYP2C19 inhib: human CYP2C19 inhibition; P33261; CYP2C19 Supersomes, luciferin-H EGE luminescence, 30 min; inhibition, % at 5 µM; 21% of 96,000 active; AID 778;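 active = CYP2C19 inhibition above a set limit at 5 µM in the primary screen, cut at about 50% in these data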
CYP2C9 activ: increases human cytochrome P450 2C9 activity; P11712; recombinant CYP2C9, luciferin-H conversion, luminescence; stronger effect = higher value; factor 1 = untreated enzyme, 0 = blocked; activation factor at 5 µM; 1.4% of 96,000 active;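 active = activation factor of 2 or more for CYP2C9 at a 5 µM dose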
Plk1 PBD FP: Plk1 (human) PBD binding inhibition; P53350; Plk1 PBD phosphopeptide binding, fluorescence polarization; inhibition, %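 (tested at about 20 µM)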; 0.13% of 97,000 active; in the data active = inhibition above about 34%, passing the limit was not always enough
Target sequence (P53350 whole entry, looked up): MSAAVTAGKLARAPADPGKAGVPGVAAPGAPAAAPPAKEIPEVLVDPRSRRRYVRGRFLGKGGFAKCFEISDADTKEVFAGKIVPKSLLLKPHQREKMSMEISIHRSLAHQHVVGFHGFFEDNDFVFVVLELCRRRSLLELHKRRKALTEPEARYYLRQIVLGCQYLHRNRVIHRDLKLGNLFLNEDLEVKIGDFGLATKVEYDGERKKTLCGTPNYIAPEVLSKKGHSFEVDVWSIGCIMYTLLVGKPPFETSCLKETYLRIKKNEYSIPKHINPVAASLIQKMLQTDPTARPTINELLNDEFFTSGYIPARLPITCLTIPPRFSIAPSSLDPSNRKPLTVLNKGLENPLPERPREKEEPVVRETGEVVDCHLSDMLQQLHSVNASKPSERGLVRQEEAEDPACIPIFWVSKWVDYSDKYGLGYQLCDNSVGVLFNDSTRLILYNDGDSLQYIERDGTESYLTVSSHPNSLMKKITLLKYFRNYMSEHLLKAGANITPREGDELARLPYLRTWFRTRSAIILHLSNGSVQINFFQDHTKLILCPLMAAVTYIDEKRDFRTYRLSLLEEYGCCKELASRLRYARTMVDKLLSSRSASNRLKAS
CYP2C19 act: cytochrome P450 2C19 (human) activation; P33261; recombinant CYP2C19, luciferin-H EGE luminescence; stronger effect = higher value; 0 = fully inhibited enzyme, 1 = untreated enzyme; activation factor at 5 µM; 96,000 tested, under 10 active; AID 1025;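 active = activation factor of at least 2 at 5 µM in the primary screen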
PLK1 inh: blocks human PLK1 kinase activity; P53350; recombinant PLK1 kinase, TR-FRET peptide phosphorylation; inhibition, % at 10 µM; 0.53% of 97,000 active; AID 619;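 active = inhibition of 50% or more in the single-concentration screen; inactive = inhibition below 50%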
Of the large screens only hits and unclear results are named; the others gave an inactive call.

COc1ccc(Cl)cc1N1C(=O)CC(N2CCc3ccccc32)C1=O (stereo not given)	CYP2C19 inhib 91
Cc1onc(-c2ccccc2)c1C(=O)NCC1COc2ccccc2O1 (stereo not given)	CYP2C19 inhib 79
COc1ccc(S(=O)(=O)NCCSC(C)(C)C)cc1Cl	CYP2C9 activ 2.9
O=C1CCCN1CC(O)CS(=O)(=O)c1ccc(Cl)cc1 (stereo not given)	none
O=C(Nc1ccccc1)N(O)c1ccc(Cl)cc1	CYP2C9 inhib 61, CYP2C19 inhib 80
CC(=O)Nc1ccc(S(=O)(=O)N2CCOCC2)cc1	none (no result: CYP2C9 inhib, CYP2C19 inhib, CYP2C9 activ, CYP2C19 act)
Cc1onc(-c2ccccc2)c1C(N)=O	none
COc1cccc(C(=O)NCCC2=CCCCC2)c1	CYP2C19 inhib 93
Cc1ccc(S(=O)(=O)c2nc(Nc3nccs3)sc2Cl)cc1	CYP2C9 inhib 60, CYP2C19 inhib 68
COc1ccc(-c2nnc3ccc(SCC(N)=O)nn23)cc1OC	none
COC(=O)c1sccc1NC(=O)CSc1cccc(Cl)c1Cl	none
CCc1cc2c3c(c(=O)oc2cc1O)CCCC3	CYP2C9 inhib 72, CYP2C19 inhib 62
C/C(O)=C(\C#N)c1nc2ccccc2[nH]1	none
CCCn1c(SCC(=O)c2ccc(CC)cc2)n[nH]c1=O	none
CC1S/C(=C(\C#N)C(=O)NCc2ccco2)N(c2ccc(F)cc2)C1=O (stereo not given)	none
CCCNC(=O)C1=C(C)C(=O)OC12CCC(C)CC2 (stereo not given)	CYP2C19 inhib 52.5
N#Cc1c(NC(=S)NC(=O)Cc2cccs2)sc2c1CCCCC2	CYP2C9 inhib 88.7
Cc1csc(NC(=O)CSc2nnc3c4ccccc4nc(C(C)(C)C)n23)n1	none
CCOC(=O)c1cc(NC(=O)c2ccoc2C)cc(C(=O)OCC)c1	CYP2C9 inhib 52.1
O=C1NN(c2ccc(F)c(Cl)c2)C(=O)/C1=C\c1cccc(OC(=O)c2cccs2)c1	CYP2C9 inhib 51
CCO/N=C(\C)c1c(O)c(CC)c(-c2ccccc2)n(-c2ccccc2)c1=O	none (no result: CYP2C9 inhib, CYP2C19 inhib, CYP2C9 activ, CYP2C19 act)
CSCCOC(=O)c1[nH]c2c(c1C)C(=O)CC(c1ccco1)C2 (stereo not given)	CYP2C9 inhib 52.4 (no result: Plk1 PBD FP, PLK1 inh)
COc1cc(Cl)cc(C2NC(=O)NC(C)=C2C(C)=O)c1OCC(=O)O (stereo not given)	none
CCOC(=O)C(C)Sc1nnc(CNC(=O)c2ccc(OC)cc2)n1C1CCCCC1 (stereo not given)	CYP2C19 inhib 62
COc1ccc2c(c1)c(C(=O)CN1CCC(C(N)=O)CC1)c(C)n2C	none
CC(NS(=O)(=O)c1ccc(OCC(=O)N2CCOCC2)cc1)c1ccccc1 (stereo not given)	none (no result: CYP2C9 inhib, CYP2C19 inhib, CYP2C9 activ, CYP2C19 act)
CCOC(=O)C1CCN(Cc2cnc(NC(=O)OC)s2)CC1	none
C/C(=N/NC(=O)c1ccoc1C)C12CC3CC(CC(C3)C1)C2	CYP2C19 inhib 57
CCOC(=O)c1cccc(NC(=O)C(NS(=O)(=O)c2ccc3c(c2)CCN3C(C)=O)C(C)C)c1 (stereo not given)	CYP2C9 inhib 68 (no result: Plk1 PBD FP, PLK1 inh)
O=C(CSc1ccc(-c2ccccc2)nn1)N1CCOCC1	none
CCCCC(CCC(=O)Nc1nccs1)C(=O)O (stereo not given)	none
Cc1ccc(S(=O)(=O)N2CCCCC2)cc1C(=O)Nc1ccc2cn[nH]c2c1	CYP2C9 inhib 63.9
CCC(C)(C)NC(=O)CN(C(=O)c1snc(C(N)=O)c1N)c1ccc(OC)c(OC)c1	none
COC(=O)CNC(=O)Cc1c(F)cccc1Cl	none
Cc1cc(OCCSc2nnc(-c3cccs3)n2C)ccc1Cl	CYP2C19 inhib 62 (no result: Plk1 PBD FP, PLK1 inh)
COc1cccc(C(C#N)N2CCOCC2)c1 (stereo not given)	CYP2C19 inhib 78
CC1(C)Cc2c(sc3c2C2=NCCN2C=N3)CS1	none
COC(=O)c1cc(Br)c(=O)n(CCc2ccc(F)cc2)c1	CYP2C9 inhib 56, CYP2C19 inhib 94
COC(=O)c1cc(OC)c(OC)cc1NC(=S)N1CCCCC1	CYP2C19 inhib 50
COc1ccc(C(=O)C(CO)Oc2ccccc2OC)cc1OC (stereo not given)	none
O=[N+]([O-])c1ccc(Sc2cccc3cccnc23)cc1	CYP2C19 inhib 83.6
COc1ccccc1NC(=O)c1sc2nc(Cc3ccccc3)cc(C(F)(F)F)c2c1N	none
O=C(Cn1c(=O)n(CCCC(=O)NC2CCCC2)c(=O)c2ccccc21)NCCC1=CCCCC1	CYP2C9 inhib 68 (no result: Plk1 PBD FP, PLK1 inh)
CCOC(=O)C1CCN(C(C(=O)Nc2ccc3c(c2)OCCO3)c2ccccc2)CC1 (stereo not given)	CYP2C9 inhib 89
CC1CCCN(S(=O)(=O)c2ccc(NC(=O)Cn3nnc(-c4ccccc4F)n3)cc2)C1 (stereo not given)	CYP2C9 inhib 99, CYP2C19 inhib 62
CCN(CC(=O)Nc1c(C(=O)OC)[nH]c2ccc(C)cc12)c1ccc2c(c1)OCO2	CYP2C9 inhib 62
COc1ccccc1NC(=O)c1cc2n(n1)C(C(F)(F)F)CC(c1ccc3c(c1)OCO3)N2 (stereo not given)	CYP2C9 inhib 75, CYP2C19 inhib 81
Cc1nn2c(=O)c(NC(=O)c3ccc(F)cc3)cnc2s1	none
CCOC(=O)C1CCN(C(=O)CCCCn2c(=O)[nH]c3ccccc3c2=O)CC1	none (no result: CYP2C9 inhib, CYP2C19 inhib, CYP2C9 activ, CYP2C19 act)
CCN(CCNC(=O)c1cccc(N2CCCC2=O)c1)c1ccccc1	CYP2C19 inhib 89
Cc1noc(C)c1Cc1ccc(O)cc1	none
CCOc1nc(S(=O)(=O)c2ccc(C)cc2)c(Cl)s1	CYP2C19 inhib 83
NC(=O)CSc1ncnc2c1cnn2Cc1ccccc1	none
Cc1ccc(C(=O)NCC(C)(C)N2CCOCC2)s1	CYP2C19 inhib 55
CCCCc1c(C)c2ccc(OC)c(/C(C)=N\O)c2oc1=O	none
COc1ccccc1OCC(=O)Nc1ccc(S(=O)(=O)NC(C)=O)cc1	none
Cc1cccc(N2CCN(S(=O)(=O)c3ccc(S(=O)(=O)N4CCCC4)cc3)CC2)c1C	none
CC1CCCN(S(=O)(=O)Cc2ccc(Cl)cc2)C1 (stereo not given)	CYP2C19 inhib 97
CCN(CC)C(=O)CSc1nc2c(sc(=S)n2-c2ccccc2)c(=O)n1Cc1ccco1	CYP2C9 inhib 67
CC1CCc2c(C(=O)Oc3cccc(-n4cnnn4)c3)csc2C1 (stereo not given)	none
COc1ccc(N2CCN(c3nc(NCCc4ccc(OC)c(OC)c4)nc(OC)n3)CC2)cc1	CYP2C9 inhib 83.0, CYP2C19 inhib 82.2
O=C(COC(=O)c1c2c(nc3ccccc13)CCCC2)Nc1ccc2c(c1)OCO2	CYP2C9 inhib 77, CYP2C19 inhib 76
O=C(c1cccc(Br)c1)N1CCN(C(=O)N2CCCCC2)CC1	CYP2C9 inhib 61, CYP2C19 inhib 77
